# Source: PubChem BioAssay (NCATS)
# Unmarked numbers belong to inactive results. Inconclusive results are not listed. Entries that show only a call come without a potency. Calls of active or inactive are those of the source. Unless noted, calls follow the shape of the dose curve; as a rule, active = well fitted curve in the direction sought with a large enough effect; inconclusive = small, poorly fitted or top-dose-only effect, or another doubt; inactive = no such curve, though single readings can be large; an effect the other way counts as inactive or inconclusive.
# How the values were obtained:
# [1] = biological target: Arylsulfatase A (Homo sapiens) (UniProt P15289); test: qHTS screen for enhancers of Arylsulfatase A (ASA1): LOPAC Validation Assay (AID 720538); also: potency is read from the fitted curve at half-maximal effect
# Method in brief: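 Enhancer assay in patient-derived MLD fibroblasts carrying ASA-I179S: 48 h compound exposure at 37 C, then 14 h room-temperature pNCS turnover (0.5 mM final) in lysis buffer. Read by fluorescence at 525/598 nm after NaOH stop.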
# [2] = qHTS assay for small molecule activators of the p53 signaling pathway (AID 651743; active = well fitted activation curve with a large enough effect in the signal ratio, not every such curve was filed as active; the % refers to the signal ratio; also: series mostly up to about 92 µM); details: HCT-116 p53RE-bla, beta-lactamase FRET ratio, 16 h; hits give high values
# Method in brief: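 A beta-lactamase reporter under p53 response element control, stably carried by HCT-116 cells, reported pathway activation. Test compounds were applied for 16 hours at 37 C, and fluorescence was measured 2 hours after adding the B/G FRET substrate.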
# [3] = qHTS assay for small molecule activators of the nuclear factor-kappa B (NF-kB) signaling pathway (AID 651749; active = well fitted activation curve with a large enough effect in the signal ratio; the % refers to the signal ratio; also: series mostly up to about 77 µM); details: NF-kB-bla ME-180 cells, beta-lactamase FRET ratio, 16 h; hits give high values
# Method in brief: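 FRET-based beta-lactamase detection in ME-180 cells reports NF-kB response-element-driven transcription following overnight (16 hr) compound treatment.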
# [4] = biological target: Tumor necrosis factor (Homo sapiens) (UniProt P01375); test: qHTS assay to identify small molecules that stimulate Tumor Necrosis Factor-alpha (TNF-alpha) secretion (AID 651757; active = well fitted curve in the direction sought with a large enough effect in the signal ratio; the % refers to the signal ratio)
# Method in brief: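 THP-1 cells, 3000/well; compound 17 hrs, 37 C; add cryptate/XL665 anti-TNF-alpha antibody pair; 3 hr RT; TR-FRET (HTRF) read of secreted TNF-alpha. Quantitative HTS format.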
# [5] = qHTS assay to identify small molecules that stimulate interleukin-8 (IL-8) secretion (AID 651758; active = well fitted activation curve with a large enough effect in the signal ratio; the % refers to the signal ratio)
# Method in brief: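 Secreted IL-8 measured homogeneously by TR-FRET (two labelled anti-IL-8 antibodies, 1-3 h at room temperature) after a 16 h, 37 C compound treatment of THP-1 cells at 2000 cells/well.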
# [6] = qHTS assay for environmental chemicals that activate the Aryl hydrocarbon Receptor (AhR) signaling pathway (AID 651777); details: 1A2-DRE human hepatoma cells, luciferase, 24 h; hits give high values; also: nearly all actives have a fitted effect of over 15% in size
# Method in brief: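 Luminescence read-out: One-Glo added for 30 min at RT after 24 hr compound treatment (37 C, 5% CO2) of human hepatoma cells expressing a DRE/CYP1A2 promoter–luciferase reporter; increased signal indicates AhR activation.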
# [7] = biological target: Peroxisome proliferator-activated receptor alpha (Homo sapiens) (UniProt Q07869); test: qHTS assay for small molecule agonists of the peroxisome proliferator-activated receptor alpha (PPARalpha) signaling pathway (AID 651778); details: PathHunter PPARalpha complementation, chemiluminescence, 6 h; max response: hits give high values; also: potency is read from the fitted curve at half-maximal effect
# Method in brief: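 Chemiluminescence from complemented enzyme reported PPARalpha activation in cells after 6 hr of compound treatment at 37 C. The detection reagent was incubated for 60 min at room temperature, and compounds were scored as agonists.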
# [8] = biological target: Nuclear receptor ROR-gamma (Homo sapiens) (UniProt P51449); test: qHTS assay for small molecule antagonists of the retinoid-related orphan receptor gamma (ROR-gamma) signaling pathway (AID 651802);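 also: CHO cells with doxycycline-induced ROR-gamma expression; luciferase reporter luminescence driven by ROR response element; series mostly up to about 92 µM; nearly all actives have a fitted effect of over 60% in size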
# Method in brief: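 Luciferase read-out: ONE-Glo luminescence after 30 min at room temperature, following 16hr doxycycline induction at 37C, 5% CO2 of CHO cells with TET-inducible ROR and RORE-LUC reporter; decreased luminescence = reduced reporter activity.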
# [9] = qHTS for Activators of Parkin Expression: LOPAC Validation Assay (FLuc Reporter) (AID 720573)
# Method in brief: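 FLuc signal from Parkin-promoter coincidence reporter neuronal cells, normalized to DMSO and positive control (100%). Cells (1,500/well) pre-incubated 24 h, then exposed to LOPAC compounds in 7-point dose response for 24 h at 37 C, 5% CO2.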
# [10] = qHTS assay for small molecule agonists of the antioxidant response element (ARE) signaling pathway measured by Nrf2-dependant transcriptional activity (AID 720636; active = well fitted curve in the direction sought with a large enough effect in the repeat runs; an effect the other way counts as inactive or inconclusive;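 also: HepG2 cells with an ARE-driven luciferase reporter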)
# Method in brief: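 HepG2 ARE-luc reporter line, 1% dialyzed FBS; 6 hr attachment at 37 C, compound pinned in, 16 hr at 37 C/5% CO2; ONE-Glo, 30 min RT, luminescence read.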
# [11] = qHTS assay for small molecule antagonists of the retinoid-related orphan receptor gamma (ROR-gamma) signaling pathway - cell viability counter screen (AID 720652; active = well fitted curve in the direction sought with a large enough effect in the repeat runs; an effect the other way counts as inactive or inconclusive;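 also: CHO reporter cells with doxycycline-induced ROR-gamma expression; series mostly up to about 92 µM; compound exposure lasted 16 hr before ATP read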)
# Method in brief: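 CHO RORE-LUC/TET-ROR line, 1,000 cells/well, 37 C 5% CO2 5 hr; cpd or DMSO + doxycycline induction, 16 hr. CellTiter-Glo, 30 min RT, luminescence = ATP content.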
# [12] = qHTS assay for small molecule agonists of the antioxidant response element (ARE) signaling pathway measured by Nrf2-dependant transcriptional activity - cell viability counter screen (AID 720653; active = well fitted curve in the direction sought with a large enough effect in the repeat runs; an effect the other way counts as inactive or inconclusive); details: ARE-bla HepG2 viability, CellTiter-Glo ATP luminescence, 16 h; hits give low values
# Method in brief: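 Cytotoxicity counter screen: intracellular ATP quantified by CellTiter-Glo luminescence in the same ARE-bla HepG2 plates, after 16 h compound exposure and a 2 h beta-lactamase substrate step.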
# [13] = qHTS for compounds that reverse cellular toxicity of Amyloid beta (A-beta) peptide in yeast: LOPAC Validation Assay (AID 720559)
# Method in brief: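 Rescue of A-beta toxicity was scored as yeast growth by 600 nm absorbance after 48 hr at 30 C with compound. Normalization used DMSO (negative) and equimolar ferric chloride plus clioquinol (positive).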
# [14] = qHTS for Activators of Parkin Expression: LOPAC Validation Assay (NLuc Reporter) (AID 720572)
# Method in brief: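 Compound effects on Parkin promoter activity were measured as NanoLuc luminescence after 24 h at 37 C. The neuronal reporter line also carried FLuc, which was read first. LOPAC compounds were tested at 7 concentrations, with normalization to DMSO (0%) and positive control (100%).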
# [15] = biological target: Tyrosine-protein kinase Yes (Homo sapiens) (UniProt P07947); test: qHTS for small molecule inhibitors of Yes1 kinase: Primary Screen (AID 686947); details: Yes1 kinase biochemical qHTS inhibition; also: potency is read from the fitted curve at half-maximal effect; nearly all actives have a fitted effect of over 60% in size
# Method in brief: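 In this qHTS format, inhibition is expressed relative to DMSO controls with enzyme (maximum) and without enzyme (minimum). The 60 min room-temperature reaction uses 0.1 mM ATP, with ADP detected by luminescence.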
# [16] = qHTS for small molecule inhibitors of Yes1 kinase: Counter Assay (AID 686950);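 also: no kinase present so only ADP-Glo detection of a fixed ADP amount is tested; luminescence from ADP-Glo reporting ADP in a fixed ATP and ADP mixture; series mostly up to about 77 µM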
# Method in brief: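 ADP-Glo luminescence read after a 60 min room-temperature incubation of compound with an ATP/ADP mix (0.08 mM/0.02 mM) and no kinase, following a 20 min compound preincubation. Signal scaled between ATP+ADP (max) and 0.1 mM ATP-only (min) wells; Tris pH 7.5, Mg2+, DTT.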
# Sequence of Arylsulfatase A (Homo sapiens) (P15289 whole entry, looked up): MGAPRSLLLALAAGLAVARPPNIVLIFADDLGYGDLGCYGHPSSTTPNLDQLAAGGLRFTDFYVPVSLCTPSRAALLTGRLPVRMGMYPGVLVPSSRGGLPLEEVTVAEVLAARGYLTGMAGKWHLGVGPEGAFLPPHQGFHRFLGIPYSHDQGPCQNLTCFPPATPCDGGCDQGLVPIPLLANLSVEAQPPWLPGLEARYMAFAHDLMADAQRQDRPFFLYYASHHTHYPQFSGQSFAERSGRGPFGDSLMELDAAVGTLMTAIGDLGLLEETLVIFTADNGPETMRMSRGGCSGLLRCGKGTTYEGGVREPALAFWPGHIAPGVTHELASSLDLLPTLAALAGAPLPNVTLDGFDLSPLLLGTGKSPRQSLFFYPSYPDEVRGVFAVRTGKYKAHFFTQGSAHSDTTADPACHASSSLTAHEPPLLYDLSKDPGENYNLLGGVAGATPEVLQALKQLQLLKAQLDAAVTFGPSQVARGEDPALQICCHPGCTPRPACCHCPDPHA
# Sequence of Peroxisome proliferator-activated receptor alpha (Homo sapiens) (Q07869 whole entry, looked up): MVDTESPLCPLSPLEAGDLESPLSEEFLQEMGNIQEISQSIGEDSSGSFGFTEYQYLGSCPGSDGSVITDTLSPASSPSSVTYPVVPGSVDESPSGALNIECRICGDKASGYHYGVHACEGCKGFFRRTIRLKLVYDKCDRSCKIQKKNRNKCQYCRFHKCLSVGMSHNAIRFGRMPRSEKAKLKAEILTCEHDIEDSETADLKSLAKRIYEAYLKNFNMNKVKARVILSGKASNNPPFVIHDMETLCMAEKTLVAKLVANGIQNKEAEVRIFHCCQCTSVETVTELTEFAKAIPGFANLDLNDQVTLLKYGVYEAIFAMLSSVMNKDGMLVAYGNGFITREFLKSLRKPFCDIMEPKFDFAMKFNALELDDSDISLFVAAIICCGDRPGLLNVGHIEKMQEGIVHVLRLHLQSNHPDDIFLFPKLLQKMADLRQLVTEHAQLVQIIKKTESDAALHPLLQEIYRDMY
# Sequence of Tumor necrosis factor (Homo sapiens) (P01375 whole entry, looked up): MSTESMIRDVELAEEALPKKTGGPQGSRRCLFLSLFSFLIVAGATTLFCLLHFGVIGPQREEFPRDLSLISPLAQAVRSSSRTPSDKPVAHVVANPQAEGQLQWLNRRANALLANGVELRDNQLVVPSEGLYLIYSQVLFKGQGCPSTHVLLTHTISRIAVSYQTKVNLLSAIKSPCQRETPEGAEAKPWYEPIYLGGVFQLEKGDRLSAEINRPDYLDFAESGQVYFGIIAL
# Sequence of Tyrosine-protein kinase Yes (Homo sapiens) (P07947 whole entry, looked up): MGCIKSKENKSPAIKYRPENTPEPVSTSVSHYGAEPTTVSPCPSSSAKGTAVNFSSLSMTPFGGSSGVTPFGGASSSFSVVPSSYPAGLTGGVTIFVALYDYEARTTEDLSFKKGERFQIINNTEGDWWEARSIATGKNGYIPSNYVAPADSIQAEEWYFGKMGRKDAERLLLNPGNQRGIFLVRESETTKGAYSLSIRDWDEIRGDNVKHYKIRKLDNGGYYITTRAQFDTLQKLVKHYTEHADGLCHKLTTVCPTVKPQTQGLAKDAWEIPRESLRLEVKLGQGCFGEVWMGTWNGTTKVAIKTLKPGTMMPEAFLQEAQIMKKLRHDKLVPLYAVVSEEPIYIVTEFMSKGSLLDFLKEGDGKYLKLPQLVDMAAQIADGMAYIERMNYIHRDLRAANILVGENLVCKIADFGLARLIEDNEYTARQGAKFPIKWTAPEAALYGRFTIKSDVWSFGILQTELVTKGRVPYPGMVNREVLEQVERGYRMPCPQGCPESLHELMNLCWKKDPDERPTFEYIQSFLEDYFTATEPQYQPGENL
# Sequence of Nuclear receptor ROR-gamma (Homo sapiens) (P51449 whole entry, looked up): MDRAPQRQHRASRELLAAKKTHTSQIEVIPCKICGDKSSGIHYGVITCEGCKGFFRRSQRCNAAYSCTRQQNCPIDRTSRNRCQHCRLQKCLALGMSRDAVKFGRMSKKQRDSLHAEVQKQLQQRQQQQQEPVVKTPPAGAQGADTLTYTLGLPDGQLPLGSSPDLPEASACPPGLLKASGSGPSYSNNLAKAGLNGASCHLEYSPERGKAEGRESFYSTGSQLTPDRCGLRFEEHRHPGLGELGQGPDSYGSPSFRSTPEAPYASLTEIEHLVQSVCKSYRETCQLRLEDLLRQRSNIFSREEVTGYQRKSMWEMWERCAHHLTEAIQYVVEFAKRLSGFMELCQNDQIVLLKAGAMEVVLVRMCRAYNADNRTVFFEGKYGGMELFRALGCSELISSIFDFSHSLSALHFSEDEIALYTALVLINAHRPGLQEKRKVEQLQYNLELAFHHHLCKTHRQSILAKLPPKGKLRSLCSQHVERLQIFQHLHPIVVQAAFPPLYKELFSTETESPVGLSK
compound,measurement,setting,value
N[C@H]1CONC1=O,Potency,[1],inactive
CC(=O)C(C)=O,activation,[2],-1.05%
same,activation,[3],-1.05%
same,outcome,[4],inactive
same,outcome,[5],inactive
same,activation,[6],-0.684%
same,max response,[7],-2.24%
same,outcome,[8],inactive
same,Potency,[9],inactive
same,outcome,[10],inactive
same,outcome,[11],inactive
same,max response,[12],-2.25%
O=c1oc(Cl)c(Cl)c2ccccc12,Potency,[1],inactive
CC[C@H](NC(=O)c1c(C)c(-c2ccccc2)nc2ccccc12)c1ccccc1,Potency,[1],inactive
same,outcome,[13],inactive
same,Potency,[14],inactive
same,Potency,[9],inactive
O=c1ccn([C@@H]2O[C@H](COP(=O)(O)OP(=O)(O)O)[C@@H](O)[C@H]2O)c(=O)[nH]1,Potency,[1],inactive
same,outcome,[13],inactive
same,Potency,[14],inactive
same,Potency,[9],inactive
Nc1ccc(-c2ccc3ccccc3n2)cc1,Potency,[1],inactive
same,outcome,[13],inactive
same,Potency,[14],inactive
Nc1ncnc2c1ncn2C1CCCC1,Potency,[1],inactive
same,outcome,[13],inactive
same,Potency,[14],inactive
same,Potency,[9],inactive
CNC(=O)c1cc2c(cn1)[nH]c1ccccc12,Potency,[1],inactive
same,outcome,[13],inactive
same,Potency,[14],inactive
CC(C)NC[C@H](O)COc1ccc(CC(N)=O)cc1,Potency,[1],inactive
same,outcome,[13],inactive
same,Potency,[14],inactive
same,Potency,[9],inactive
CC(N)(Cc1ccc(O)c(O)c1)C(=O)O (stereo not drawn),Potency,[1],inactive
same,outcome,[13],inactive
same,Potency,[14],inactive
same,Potency,[9],inactive
CCCCCCCCCCCCCCSCC(=O)O,activation,[2],1.79%
same,activation,[3],3.35%
same,activation,[6],0.376%
same,Potency,[7],10 µM (active)
same,outcome,[13],inactive
same,Potency,[14],inactive
same,Potency,[9],inactive
same,max response,[12],2.74%
CN(C)S(=O)(=O)c1ccc2c(c1)/C(=C/c1cc3c([nH]1)CCCC3)C(=O)N2,Potency,[15],97.2 nM (active)
same,outcome,[16],inactive
same,Potency,[1],inactive
same,outcome,[13],inactive
same,Potency,[14],inactive
CCOC(=O)C12CC1/C(=N/O)c1ccccc1O2 (stereo not drawn),Potency,[1],inactive
same,outcome,[13],inactive
same,Potency,[14],inactive
same,Potency,[9],inactive
Nc1ncnc2c1nc(Br)n2C1OC2COP(=O)(O)O[C@@H]2C1O (stereo partly drawn),Potency,[1],inactive
same,outcome,[13],inactive
same,Potency,[14],inactive
same,Potency,[9],inactive
CC(N)(Cc1ccc(O)cc1)C(=O)O (stereo not drawn),Potency,[1],inactive
NC1CONC1=O (stereo not drawn),Potency,[1],inactive
Oc1ccc(Cn2cc[nH]c2=S)cc1,Potency,[1],inactive
same,outcome,[13],inactive
same,Potency,[14],inactive
same,Potency,[9],inactive
CCCCOc1cc(CC2CNC(=O)N2)ccc1OC (stereo not drawn),Potency,[1],inactive
same,outcome,[13],inactive
same,Potency,[14],inactive
same,Potency,[9],inactive
CCCC(=O)NCCc1c2n(c3ccc(OC)cc13)CCCc1ccccc1-2,Potency,[1],inactive
same,outcome,[13],inactive
same,Potency,[14],inactive
same,Potency,[9],inactive
Nc1ccc2c3c(cccc13)C(=O)NC2=O,Potency,[1],4.26 µM (active)
same,outcome,[13],inactive
same,Potency,[14],inactive
same,Potency,[9],inactive
